# Laboratory results: the supplement of paper PMC10849652
# Targets with a hit are over-represented here; the source holds about 8,800 in all. About 0.5% of all pairs of compound and target were hits. A number with no mark means an inactive call.
# Tests used:
# Assay in all cases: log2 fold change, soluble protein after heating vs DMSO (PISA); higher = thermal stabilisation; K562 lysate, 10 uM; active = over 0.2 and 3.5 SD of the protein, either way, in both replicates (recomputed)
# ibrutinib = compound: C=CC(=O)N1CCC[C@@H](n2nc(-c3ccc(Oc4ccccc4)cc3)c3c(N)ncnc32)C1 [ibrutinib]
# Procedure, shortened: (§1)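 K562 pellets were dounce-homogenised in PBS pH 7.4 containing 1 mM MgCl2, and the crude extract, at 1 mg/mL protein, was exposed to 10 μM compound for 30 min. Aliquots were heated for 3 min across 48°C-58°C, pooled, brought to 0.5% NP-40 at 4°C and spun at 21,000xg for 90 min, with the supernatant taken as soluble protein. TMTpro 16plex LC-MS/MS with equalised channel sums quantified that protein. Values are log-two fold changes in thermal stability relative to solvent controls, taken from duplicates.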
# [1] = compound: CC(=O)c1cnc2ccc(-c3cc(Cl)c(O)c(Cl)c3)nc2c1N[C@H]1CC[C@H](CN(C)C)CC1
# Procedure, shortened: as §1
# ralimetinib = compound: CC(C)(C)Cn1c(N)nc2ccc(-c3[nH]c(C(C)(C)C)nc3-c3ccc(F)cc3)nc21 [ralimetinib]
# Procedure, shortened: as §1
# [2] = compound: CC(C)(O)CC(=O)NCCn1ccc2ncnc(Nc3ccc(Oc4cccc(C(F)(F)F)c4)c(Cl)c3)c21
# Procedure, shortened: as §1
# [3] = compound: CC(C)C1=C2N=C(C=C(N2N=C1)NCC3=CC=CC=C3)NCCCCCCN
# Procedure, shortened: as §1
# [4] = compound: CC1=C(C(CC(=O)N1)C2=CC=C(C=C2)C(F)(F)F)C(=O)NC3=C(C=C4C(=C3)C=NN4)F
# Procedure, shortened: as §1
# [5] = compound: CC1=C(C2=C(C=C1)C(=O)C3=CC=CC=C3N2CCCN)C
# Procedure, shortened: as §1
# [6] = compound: CC1=C(C=C(C=C1)NC(=O)C2=CC(=CC=C2)N(C)C)NC(=O)C3=CC=C(C=C3)O
# Procedure, shortened: as §1
# [7] = compound: CC1=CC=C(C=C1)SC2=C3C=C(SC3=CN=C2)C(=O)N
# Procedure, shortened: as §1
# vemurafenib = compound: CCCS(=O)(=O)Nc1ccc(F)c(C(=O)c2c[nH]c3ncc(-c4ccc(Cl)cc4)cc23)c1F [vemurafenib]
# Procedure, shortened: as §1
# [8] = compound: CCCS(=O)(=O)Nc1ccc(F)c(C(=O)c2c[nH]c3ncc(Cl)cc23)c1F
# Procedure, shortened: as §1
# barasertib = compound: CCN(CCCOc1ccc2c(Nc3cc(CC(=O)Nc4cccc(F)c4)[nH]n3)ncnc2c1)CCOP(=O)(O)O [barasertib]
# Procedure, shortened: as §1
# [9] = compound: CC[C@@H]1C(=O)N(C)c2cnc(Nc3ccc(C(=O)NC4CCN(C)CC4)cc3OC)nc2N1C1CCCC1
# Procedure, shortened: as §1
# volasertib = compound: CC[C@@H]1C(=O)N(C)c2cnc(Nc3ccc(C(=O)N[C@H]4CC[C@H](N5CCN(CC6CC6)CC5)CC4)cc3OC)nc2N1C(C)C [volasertib]
# Procedure, shortened: as §1
# [10] = compound: CCn1c(C(=O)N(C2CC2)C2CC2)cc2c3c(ncn3C)c(Nc3cc(C)n(C)n3)nc21
# Procedure, shortened: as §1
# [11] = compound: CCn1cc(-c2ccnc3[nH]c(-c4cccc(CN(C)C)c4)cc23)c(-c2ccc(NC(=O)N(C)C)cc2)n1
# Procedure, shortened: as §1
# [12] = compound: CN1CCC(CNc2ccc3ncc(-c4cccc(OC(F)(F)F)c4)n3n2)CC1
# Procedure, shortened: as §1
# saracatinib = compound: CN1CCN(CCOc2cc(OC3CCOCC3)c3c(Nc4c(Cl)ccc5c4OCO5)ncnc3c2)CC1 [saracatinib]
# Procedure, shortened: as §1
# [13] = compound: CC1=C(C=C(C=C1)NC(=O)C2=CC(=CC=C2)C(C)(C)C#N)NC3=CC4=C(C=C3)N=CN(C4=O)C
# Procedure, shortened: as §1
# sotrastaurin = compound: CN1CCN(c2nc(C3=C(c4c[nH]c5ccccc45)C(=O)NC3=O)c3ccccc3n2)CC1 [sotrastaurin]
# Procedure, shortened: as §1
# Sequence of UniProt O95248 (O95248 whole entry, looked up): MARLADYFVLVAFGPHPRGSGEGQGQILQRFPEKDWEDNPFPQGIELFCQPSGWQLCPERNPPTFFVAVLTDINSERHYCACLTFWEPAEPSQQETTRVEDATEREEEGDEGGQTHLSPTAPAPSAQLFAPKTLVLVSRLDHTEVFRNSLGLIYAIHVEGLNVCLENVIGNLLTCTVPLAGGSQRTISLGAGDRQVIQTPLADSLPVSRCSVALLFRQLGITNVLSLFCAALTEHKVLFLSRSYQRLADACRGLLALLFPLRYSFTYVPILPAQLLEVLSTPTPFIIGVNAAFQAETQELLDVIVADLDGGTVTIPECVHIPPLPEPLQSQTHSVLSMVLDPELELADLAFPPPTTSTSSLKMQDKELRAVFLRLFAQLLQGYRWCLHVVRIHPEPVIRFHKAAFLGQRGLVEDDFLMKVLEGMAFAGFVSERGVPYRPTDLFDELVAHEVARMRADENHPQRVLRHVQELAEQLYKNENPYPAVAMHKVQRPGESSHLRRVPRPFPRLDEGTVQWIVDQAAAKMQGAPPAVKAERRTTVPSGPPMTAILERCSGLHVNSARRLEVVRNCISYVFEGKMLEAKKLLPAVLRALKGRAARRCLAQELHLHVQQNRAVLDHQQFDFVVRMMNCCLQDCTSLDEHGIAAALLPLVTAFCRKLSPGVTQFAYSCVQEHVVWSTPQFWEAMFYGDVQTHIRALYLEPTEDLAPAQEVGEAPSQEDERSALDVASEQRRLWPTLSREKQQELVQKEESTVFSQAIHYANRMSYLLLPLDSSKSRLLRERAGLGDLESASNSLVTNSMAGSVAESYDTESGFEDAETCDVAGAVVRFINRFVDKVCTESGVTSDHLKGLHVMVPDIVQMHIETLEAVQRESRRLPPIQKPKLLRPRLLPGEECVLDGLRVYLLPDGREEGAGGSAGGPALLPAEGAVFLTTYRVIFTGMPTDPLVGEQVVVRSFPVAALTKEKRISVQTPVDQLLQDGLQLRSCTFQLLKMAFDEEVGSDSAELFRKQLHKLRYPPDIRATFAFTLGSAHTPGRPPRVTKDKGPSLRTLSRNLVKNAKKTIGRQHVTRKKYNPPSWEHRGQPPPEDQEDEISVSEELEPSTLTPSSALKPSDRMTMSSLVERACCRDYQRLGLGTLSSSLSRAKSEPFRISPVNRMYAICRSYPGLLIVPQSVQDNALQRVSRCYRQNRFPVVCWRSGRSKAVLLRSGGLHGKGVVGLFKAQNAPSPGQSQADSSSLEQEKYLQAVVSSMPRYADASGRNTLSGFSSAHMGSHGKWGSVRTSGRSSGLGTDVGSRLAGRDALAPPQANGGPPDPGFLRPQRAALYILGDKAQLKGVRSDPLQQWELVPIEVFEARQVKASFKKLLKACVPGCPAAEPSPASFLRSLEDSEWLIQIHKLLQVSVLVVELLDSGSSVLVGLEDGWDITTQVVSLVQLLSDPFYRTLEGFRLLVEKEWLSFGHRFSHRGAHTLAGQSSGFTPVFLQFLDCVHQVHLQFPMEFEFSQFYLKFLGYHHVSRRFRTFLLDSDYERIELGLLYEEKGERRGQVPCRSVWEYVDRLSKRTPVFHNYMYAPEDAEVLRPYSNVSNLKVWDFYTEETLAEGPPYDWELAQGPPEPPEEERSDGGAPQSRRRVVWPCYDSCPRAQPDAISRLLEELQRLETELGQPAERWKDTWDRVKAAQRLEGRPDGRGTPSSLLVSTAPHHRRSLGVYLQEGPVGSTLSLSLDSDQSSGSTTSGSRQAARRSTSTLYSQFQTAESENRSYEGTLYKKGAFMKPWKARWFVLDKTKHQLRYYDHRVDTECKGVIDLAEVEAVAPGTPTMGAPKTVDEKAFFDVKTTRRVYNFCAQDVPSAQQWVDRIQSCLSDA
# Sequence of UniProt P23921 (P23921 whole entry, looked up): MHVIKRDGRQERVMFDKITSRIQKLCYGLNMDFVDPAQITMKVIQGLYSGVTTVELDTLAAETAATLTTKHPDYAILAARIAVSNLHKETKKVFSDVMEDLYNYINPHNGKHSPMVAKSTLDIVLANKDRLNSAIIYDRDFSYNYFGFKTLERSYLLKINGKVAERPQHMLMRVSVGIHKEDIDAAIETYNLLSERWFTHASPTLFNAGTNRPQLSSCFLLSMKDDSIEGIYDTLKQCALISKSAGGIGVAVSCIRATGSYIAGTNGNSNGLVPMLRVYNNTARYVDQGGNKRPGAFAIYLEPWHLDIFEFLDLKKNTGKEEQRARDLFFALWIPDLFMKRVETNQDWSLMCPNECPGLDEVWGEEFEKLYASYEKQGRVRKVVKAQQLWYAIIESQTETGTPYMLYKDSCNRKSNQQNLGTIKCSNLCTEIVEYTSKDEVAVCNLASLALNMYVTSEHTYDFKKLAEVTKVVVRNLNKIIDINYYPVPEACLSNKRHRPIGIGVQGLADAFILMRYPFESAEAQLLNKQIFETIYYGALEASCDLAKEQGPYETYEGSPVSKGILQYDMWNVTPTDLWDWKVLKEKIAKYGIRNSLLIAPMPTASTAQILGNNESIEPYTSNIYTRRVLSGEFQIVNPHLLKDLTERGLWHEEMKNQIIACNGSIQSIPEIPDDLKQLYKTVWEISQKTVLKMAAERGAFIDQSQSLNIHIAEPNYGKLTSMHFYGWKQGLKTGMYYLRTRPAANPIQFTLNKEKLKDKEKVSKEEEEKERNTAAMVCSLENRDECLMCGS
# Sequence of UniProt Q92698 (Q92698 whole entry, looked up): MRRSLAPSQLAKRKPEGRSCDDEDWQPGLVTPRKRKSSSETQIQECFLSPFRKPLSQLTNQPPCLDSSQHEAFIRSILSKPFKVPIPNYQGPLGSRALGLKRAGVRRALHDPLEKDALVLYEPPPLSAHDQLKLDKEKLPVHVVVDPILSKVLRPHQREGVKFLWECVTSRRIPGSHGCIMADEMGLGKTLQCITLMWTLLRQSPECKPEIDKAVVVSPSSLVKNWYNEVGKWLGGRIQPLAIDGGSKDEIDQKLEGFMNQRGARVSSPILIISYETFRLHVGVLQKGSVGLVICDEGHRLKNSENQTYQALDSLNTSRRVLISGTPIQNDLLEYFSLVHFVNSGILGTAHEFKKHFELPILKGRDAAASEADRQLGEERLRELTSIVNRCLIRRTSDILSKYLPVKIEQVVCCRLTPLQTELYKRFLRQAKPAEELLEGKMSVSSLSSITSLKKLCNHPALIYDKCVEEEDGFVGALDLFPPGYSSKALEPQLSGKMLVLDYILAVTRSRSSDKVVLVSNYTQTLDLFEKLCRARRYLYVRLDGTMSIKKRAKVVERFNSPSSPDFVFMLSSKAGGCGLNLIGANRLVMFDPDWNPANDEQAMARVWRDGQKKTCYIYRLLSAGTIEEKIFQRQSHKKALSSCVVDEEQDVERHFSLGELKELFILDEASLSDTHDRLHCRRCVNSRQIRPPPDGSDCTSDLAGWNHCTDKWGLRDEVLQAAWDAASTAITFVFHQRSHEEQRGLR
# Sequence of UniProt Q9UPU9 (Q9UPU9 whole entry, looked up): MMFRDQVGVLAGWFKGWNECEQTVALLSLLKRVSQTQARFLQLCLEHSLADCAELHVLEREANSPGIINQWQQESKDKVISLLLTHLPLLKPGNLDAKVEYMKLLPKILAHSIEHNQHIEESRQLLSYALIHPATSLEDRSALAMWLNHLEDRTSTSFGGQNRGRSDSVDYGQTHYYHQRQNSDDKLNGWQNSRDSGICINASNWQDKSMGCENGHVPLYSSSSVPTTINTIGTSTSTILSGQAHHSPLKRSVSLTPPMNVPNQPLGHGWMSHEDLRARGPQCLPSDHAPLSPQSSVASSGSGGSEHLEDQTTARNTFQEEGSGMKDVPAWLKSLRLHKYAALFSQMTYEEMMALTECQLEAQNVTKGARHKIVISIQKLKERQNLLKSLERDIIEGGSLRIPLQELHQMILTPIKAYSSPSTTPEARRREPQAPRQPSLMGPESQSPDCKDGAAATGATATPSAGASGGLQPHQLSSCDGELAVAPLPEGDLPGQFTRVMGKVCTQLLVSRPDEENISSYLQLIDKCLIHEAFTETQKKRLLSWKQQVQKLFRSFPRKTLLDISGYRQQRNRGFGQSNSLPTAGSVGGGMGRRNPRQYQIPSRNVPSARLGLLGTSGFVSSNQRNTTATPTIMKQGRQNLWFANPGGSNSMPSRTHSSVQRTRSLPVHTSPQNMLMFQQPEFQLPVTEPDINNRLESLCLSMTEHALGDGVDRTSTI
# Sequence of UniProt Q8IUH3 (Q8IUH3 whole entry, looked up): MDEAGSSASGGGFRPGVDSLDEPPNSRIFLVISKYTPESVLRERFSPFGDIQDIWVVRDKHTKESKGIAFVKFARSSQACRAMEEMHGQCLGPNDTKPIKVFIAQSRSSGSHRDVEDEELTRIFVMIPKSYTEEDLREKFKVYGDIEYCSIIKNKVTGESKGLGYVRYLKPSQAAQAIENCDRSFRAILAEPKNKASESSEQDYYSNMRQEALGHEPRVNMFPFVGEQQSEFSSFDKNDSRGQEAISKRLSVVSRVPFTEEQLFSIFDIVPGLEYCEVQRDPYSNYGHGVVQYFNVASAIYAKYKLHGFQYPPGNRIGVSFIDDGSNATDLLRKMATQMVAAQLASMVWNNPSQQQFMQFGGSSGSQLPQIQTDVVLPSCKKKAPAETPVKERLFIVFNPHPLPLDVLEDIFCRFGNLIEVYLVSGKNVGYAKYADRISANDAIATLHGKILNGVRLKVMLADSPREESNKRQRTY
# Sequence of UniProt P61586 (P61586 whole entry, looked up): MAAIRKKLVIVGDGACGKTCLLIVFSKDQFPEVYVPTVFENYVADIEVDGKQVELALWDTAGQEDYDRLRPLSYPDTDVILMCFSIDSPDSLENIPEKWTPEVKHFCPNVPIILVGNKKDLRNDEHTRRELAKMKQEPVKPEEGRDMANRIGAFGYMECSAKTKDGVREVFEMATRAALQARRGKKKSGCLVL
Target,log2 fold change (ibrutinib),log2 fold change [1],log2 fold change (ralimetinib),log2 fold change [2],log2 fold change [3],log2 fold change [4],log2 fold change [5],log2 fold change [6],log2 fold change [7],log2 fold change (vemurafenib),log2 fold change [8],log2 fold change (barasertib),log2 fold change [9],log2 fold change (volasertib),log2 fold change [10],log2 fold change [11],log2 fold change [12],log2 fold change (saracatinib),log2 fold change [13],log2 fold change (sotrastaurin)
RTTN (UniProt Q86VV8),0.095,0.155,0.145,-0.137,0.379,-0.053,0.015,-0.004,0.112,0.066,0.011,0.043,-0.101,-0.293,0.099,-0.347,-0.316,0.047,–,–
RBBP7 (UniProt Q16576),0.062,0.018,0.018,0,-0.042,-0.003,0.014,0.002,-0.03,0.044,-0.021,-0.072,-0.017,-0.004,-0.002,–,–,0.021,-0.114,0.043
RRM1 (UniProt P23921),0.025,0,0.005,-0.01,0.022,0,-0.033,0.024,0.016,0.023,0.018,0.011,-0.065,-0.063,0.003,-0.045,-0.031,-0.02,-0.009,-0.016
RHOA (UniProt P61586),0.36,-0.041,0.014,0.094,0.031,0.003,0.093,-0.022,-0.006,0.003,-0.005,-0.07,0.069,0.009,0.042,0.45 (active),-0.06,0.009,-0.02,0
RAD54L2 (UniProt Q9Y4B4),-0.005,0.23,–,–,-0.073,0.131,-0.051,–,0.094,0.159,0.081,-0.032,-0.201,-0.072,–,-0.149,0,0.078,0.031,-0.061
RXRB isoform 3 (UniProt P28702),0.047,-0.037,–,–,0.106,0.026,-0.005,–,-0.109,0.028,0.136,0.106,0.008,-0.125,–,-0.008,-0.089,-0.048,0.011,-0.051
RAD54L (UniProt Q92698),-0.081,0.035,-0.062,-0.224,0.085,0,0.039,0.054,0.059,–,-0.054,0.012,–,0.015,0.005,-2.19 (active),0.648,0.095,–,–
SBF1 isoform 4 (UniProt O95248),0.086,0.116,0,-0.021,-0.079,0.045,-0.039,0.054,0.079,0.118,0.012,0.033,0.071,-0.111,0.014,-0.107,0.029,0.062,-0.012,0
"RNF213, A0A0A0MTC1",0.015,0.006,-0.001,-0.014,0.007,0.014,0.008,0.042,0.022,0.017,0.025,0.076,-0.038,-0.077,0.027,-0.05,-0.053,0.027,0.014,0.043
SAMD4A (UniProt Q9UPU9),-0.014,0.052,0.395,0.097,0.094,–,-0.008,0.196,0.088,-0.032,-0.376,0.005,0.05,0.014,-0.292,1.12,0.115,0.07,0.025,0.01
RPL28 (UniProt P46779),-0.026,-0.011,-0.003,-0.005,0.006,-0.038,-0.066,0.012,0.026,0,-0.016,-0.049,-0.001,0.006,-0.017,0.278 (active),-0.066,-0.011,-0.021,-0.038
RIOK3 (UniProt O14730),-0.021,-0.013,0.055,0,0.054,-0.011,-0.023,0.011,-0.093,0.021,-0.004,0.004,-0.098,-0.041,-0.032,-0.052,-0.024,-0.03,0.001,0.013
RETREG2 (UniProt Q8NC44),0.011,0.009,0.071,-0.129,0.062,0.127,–,0.116,0.011,0.037,-0.036,0.033,-0.009,0.09,-0.086,-0.261,0.014,–,0.051,0.112
RINT1 (UniProt Q6NUQ1),0.011,0.07,0.05,-0.094,0.016,-0.066,-0.064,0.012,0.016,0.065,0.022,0.095,-0.055,-0.113,0.088,-0.048,-0.044,0.095,-0.02,0.058
RBM45 (UniProt Q8IUH3),–,-0.077,–,–,–,-0.127,–,–,0.487 (active),–,0.12,–,–,-0.207,–,0.128,-0.015,–,0.038,0.077
RAD17 (UniProt O75943),0.023,–,0.054,0.041,–,0.026,-0.029,0.049,–,-0.091,–,0.131,0.017,–,0.07,-0.214,-0.027,0.042,-0.041,-0.004
RFWD3 (UniProt Q6PCD5),-0.001,–,0.039,-0.059,0.066,0.059,-0.06,-0.007,–,-0.073,–,0.004,-0.011,–,-0.062,-0.087,-0.055,-0.036,0.087,-0.017
